Screening results as filed in PubChem BioAssay.
TGFb SMAD3 inh = TGF-b pathway inhibition | HepG2 CAGA-GFP TGF-b/SMAD3 reporter, GFP fluorescence, 18 h; TGF-beta stimulated, 500 pg/mL final | Potency, µM (series often up to 46.1 µM), inactives show at the highest dose activity, negative = inhibition, hits mostly inhibitors | 1.2% of 410,000 active; also: potency is read from the fitted curve at half-maximal effect; % is scaled to controls: 0 for no effect and ±100 for the full control effect; nearly all actives have a fitted effect of over 65% in size
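TGF-beta reporter screen: HEPG2 CAGA-GFP, 1% FBS, 500 pg/mL TGF-beta final, 18 h; per-cell GFP summed per well; curves fitted and categorized by class.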
S-ASM inh = inhibitors of human secretory acid sphingomyelinase | placental ASM, HMU-PC fluorogenic substrate, 60 min | Potency, µM (highest dose often 57.5 µM), for inactives: at the top dose activity change, negative = inhibition, actives largely listed as inhibitors | 0.006% of 340,000 active; also: potency is read from the fitted curve at half-maximal effect
Target sequence (P17405 47-631 limits assumed): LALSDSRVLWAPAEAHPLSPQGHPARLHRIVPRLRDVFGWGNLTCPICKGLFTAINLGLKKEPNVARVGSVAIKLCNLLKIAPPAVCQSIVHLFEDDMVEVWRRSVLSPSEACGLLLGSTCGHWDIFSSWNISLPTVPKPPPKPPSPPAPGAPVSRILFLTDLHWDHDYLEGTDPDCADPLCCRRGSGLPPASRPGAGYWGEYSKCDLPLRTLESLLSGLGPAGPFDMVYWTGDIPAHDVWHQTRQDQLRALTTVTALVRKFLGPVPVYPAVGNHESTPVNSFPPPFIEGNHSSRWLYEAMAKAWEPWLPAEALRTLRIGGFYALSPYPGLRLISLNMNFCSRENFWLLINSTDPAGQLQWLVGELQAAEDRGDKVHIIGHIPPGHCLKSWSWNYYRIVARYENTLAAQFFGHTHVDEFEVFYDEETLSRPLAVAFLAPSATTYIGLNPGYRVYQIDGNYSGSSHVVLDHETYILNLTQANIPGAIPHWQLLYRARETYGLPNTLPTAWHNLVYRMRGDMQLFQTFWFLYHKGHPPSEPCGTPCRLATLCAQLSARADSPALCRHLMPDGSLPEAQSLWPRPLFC
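Steps: dispense placental human ASM, pin compound, wait 10 min at room temperature, add HMU-PC0 substrate at 9 uM final, incubate 60 min at 37 °C, add stop solution raising pH to 10, read fluorescence.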
DT40 TDP1 no CPT = qHTS for Inhibitors of human tyrosyl-DNA phosphodiesterase 1 (TDP1): qHTS in cells in absence of CPT | 15% of 420,000 active | DT40 Tdp1-/- hTDP1 cells, no CPT, ATP luminescence, 48 h | Potency, µM (highest dose often 46.2 µM), for inactives: top-dose activity change, negative = growth inhibition, usual class: inhibitors; also: potency is read from the fitted curve at half-maximal effect; % is scaled to controls: 0 for no effect and ±100 for the full control effect; nearly all actives have a fitted effect of over 55% in size
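No-CPT arm: Tdp1-/-;hTDP1 DT40 cells (400/well) plus compounds, incubated ≥48 hr at 37 °C. Readout CellTiter-Glo luminescence.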
HepG2 tox = HepG2 cytotoxicity, counter-screen for TGF-b inhibitors; HepG2 CAGA-GFP viability, ATP luminescence, 18 h; Potency, µM (titrated, usually from 46.1 µM), inactives show at the top dose activity change, negative = cytotoxicity, most hits filed as cytotoxic; 0.76% of 410,000 active; also: potency is read from the fitted curve at half-maximal effect
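HepG2 CAGA-GFP cells (1000/well, DMEM with 1% FBS) received compound, then TGF-beta at 500 pg/mL final, and were incubated 18 hours at 37 degrees C. Viability was read by CellTiter-Glo luminescence. Media-only wells were set as complete cell-killing and DMSO as no toxicity.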
IL1B secr inh = blocks inflammasome-driven IL-1 beta release; THP-1 LPS/ATP IL-1B secretion, AlphaLISA, 16 h; stronger effect = lower value; activity change, % at 57.5 µM; 4.7% of 360,000 active; in the data active = activity change below about -50%; inconclusive = mostly about -30% to -49%; also: % is scaled to controls: 0 for no effect and ±100 for the full control effect
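THP-1 cells pretreated 1 hr with compounds (up to 57.5 uM final), then stimulated with LPS (250 ng/mL final) plus ATP (1.25 mM final); secreted IL-1B measured by AlphaLISA after 16 hr, decreased signal indicating inhibition.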
DT40 TDP1 CPT = DT40-hTDP1 cell growth loss with CPT; chicken DT40 Tdp1-/-;hTDP1 cells + 20 nM CPT, ATP luminescence, 48 h; Potency, µM (top dose mostly 46.2 µM), for the others: at the top dose activity change, negative = growth inhibition, actives largely listed as inhibitors; 12% of 420,000 active; also: potency is read from the fitted curve at half-maximal effect; % is scaled to controls: 0 for no effect and ±100 for the full control effect; nearly all actives have a fitted effect of over 55% in size
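Cell growth measured by CellTiter-Glo luminescence after a minimum 48 h, 37 C compound exposure with 20 nM CPT in Tdp1-knockout DT40 cells stably expressing hTDP1, seeded 400/well; qHTS titration format.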
Numbers without * were called inactive; [ ] = another dose, or the depositor's remark. A selection: hits, their analogues and other compounds. The true share with any hit is near 19%. Unless noted, calls follow the shape of the dose curve; as a rule, active = well fitted curve in the direction sought with a large enough effect; inconclusive = small, poorly fitted or top-dose-only effect, or another doubt; inactive = no such curve, though single readings can be large; an effect the other way counts as inactive or inconclusive.

CN(CCO)c1c2c(nc3cc(-c4cccc(F)c4)nn13)CCCC2 was read as TGFb SMAD3 inh -3.3%, S-ASM inh -0.8%, DT40 TDP1 no CPT 20.6µM*, HepG2 tox -34.9%, IL1B secr inh -24.8 and DT40 TDP1 CPT inconclusive.
`COc1ccc(C)cc1NC(=O)Nc1cc(C(=O)NCc2ccc(C)cc2)ccc1N1CCCC1` gave TGFb SMAD3 inh 3.3%, DT40 TDP1 no CPT inconclusive, HepG2 tox -21.6% and DT40 TDP1 CPT inconclusive.
For Cc1cc2ncn(C(=O)c3cc(-c4ccccc4)nc4ccccc34)c2cc1C the results were TGFb SMAD3 inh 19.7%, DT40 TDP1 no CPT 6.3%, HepG2 tox 5.1%, IL1B secr inh 14.5 and DT40 TDP1 CPT -1.4%.
`CCC1(C2CCN(C(=O)c3cc(F)ccc3F)CC2)NC(=O)N(CCc2scnc2C)C1=O` (stereo not drawn) gave DT40 TDP1 no CPT -6.5% and DT40 TDP1 CPT 9.2%[9.04 µM].
For CC(NC(=O)Nc1ccc(F)cc1)c1ccc2c(c1)OCO2 (stereo not drawn) the results were TGFb SMAD3 inh 0.7%, S-ASM inh 3.3%, DT40 TDP1 no CPT 5.5%, HepG2 tox -3.0%, IL1B secr inh -3.1 and DT40 TDP1 CPT -25.0%.
O=C(NCCOc1ccc(Cl)cc1)c1cccc(S(=O)(=O)N2CCCC2)c1 was read as TGFb SMAD3 inh -8.6%, S-ASM inh -4.5%, DT40 TDP1 no CPT inconclusive, HepG2 tox -15.4%, IL1B secr inh -1.1 and DT40 TDP1 CPT inconclusive.
For CC(C)C(NS(C)(=O)=O)c1nnc2n1CCN(Cc1ccc(C#CC(C)(C)O)cc1)CC2 (stereo not drawn) the results were DT40 TDP1 no CPT -24.1% and DT40 TDP1 CPT 2.8%.
Screening O=C(NN=Cc1ccc(F)cc1)C1CC1 returned TGFb SMAD3 inh 15.3%, S-ASM inh -2.5%, DT40 TDP1 no CPT 1.9%, HepG2 tox -10.5%, IL1B secr inh -1.5 and DT40 TDP1 CPT 1.8%.
Cc1ccc(S(=O)(=O)N(C)CCCN(C)c2nc(-c3cccs3)nc3ccccc23)cc1 was read as DT40 TDP1 no CPT 11.2µM* and DT40 TDP1 CPT 15.8µM*.
Screening COc1ccc(Cl)cc1NC(=O)N1CCC(CN2CCCCCC2)CC1 returned TGFb SMAD3 inh 16.0%, DT40 TDP1 no CPT inconclusive, HepG2 tox 0.3% and DT40 TDP1 CPT inconclusive.
`O=C(c1cccc(Cl)c1)N1CCC(=O)N(C(COCc2cccc(Cl)c2)Cc2ccccc2)CC1` (stereo not drawn) gave TGFb SMAD3 inh inconclusive, S-ASM inh -7.8%, DT40 TDP1 no CPT inconclusive, HepG2 tox -23.0%, IL1B secr inh inconclusive and DT40 TDP1 CPT inconclusive.
For COc1ccc(NC(=O)CCN2CCN(CCO)CC2)c(OC)c1 the results were TGFb SMAD3 inh 2.5%, DT40 TDP1 no CPT -11.1%, HepG2 tox -37.2% and DT40 TDP1 CPT -10.3%.
`CC1(C(=O)OCC(=O)Nc2cc(S(=O)(=O)N3CCOCC3)ccc2Cl)CC1(Cl)Cl` (stereo not drawn) gave TGFb SMAD3 inh -3.4%, S-ASM inh -3.9%, DT40 TDP1 no CPT inconclusive, HepG2 tox -18.2%, IL1B secr inh 10.7 and DT40 TDP1 CPT inconclusive.
Screening COc1ccc(NC(=O)CCCN2C(=O)CCn3nc(-c4cn(C)c5ccccc45)cc32)cc1 returned TGFb SMAD3 inh 7.8%, DT40 TDP1 no CPT 18.4µM*, HepG2 tox -1.6% and DT40 TDP1 CPT 23.1µM*.
`COc1ccc(CNC(=O)Cn2c(=O)c3cccn3c3ccccc32)cc1` gave TGFb SMAD3 inh 1.7%, DT40 TDP1 no CPT -24.3%, HepG2 tox 18.1% and DT40 TDP1 CPT 7.7%.
Screening CN(C)C(=O)CCc1ccc2c3c([nH]c2c1)[C@]1(CCc2ccccc2)[C@@H](C(=O)N2CCCCC2)C[C@H](CC(=O)NCc2ccco2)C(=O)N1CC3 returned TGFb SMAD3 inh 5.1%, S-ASM inh 2.8%, DT40 TDP1 no CPT inconclusive, HepG2 tox 5.2%, IL1B secr inh -22.1 and DT40 TDP1 CPT -12.8%.
CN(C)CCn1c(=N)n(CC(O)c2ccc(Cl)c(Cl)c2)c2ccccc21 (stereo not drawn) was read as TGFb SMAD3 inh inconclusive, S-ASM inh -1.6%, DT40 TDP1 no CPT 23.1µM*, HepG2 tox -74.5% and DT40 TDP1 CPT 23.1µM*.
For O=C(NCc1cccnc1)c1ccccc1NS(=O)(=O)c1ccc(Br)cc1 the results were TGFb SMAD3 inh -13.2%, S-ASM inh 0.9%, DT40 TDP1 no CPT -29.4%, HepG2 tox -23.2%, IL1B secr inh 19.2 and DT40 TDP1 CPT -24.7%.
For COc1ccc(C2=NN(c3nc(-c4ccc(CNC(C)=O)cc4)cs3)C(c3ccco3)C2)cc1 (stereo not drawn) the results were TGFb SMAD3 inh -10.1%, S-ASM inh 184.9%, DT40 TDP1 no CPT 18.4µM*, HepG2 tox -13.9%, IL1B secr inh -18.1 and DT40 TDP1 CPT 20.6µM*.
COc1ccc(CCNc2ncnc3sc(C)cc23)cc1OC was read as TGFb SMAD3 inh -10.9%, S-ASM inh 0.8%, DT40 TDP1 no CPT 0.259µM*, HepG2 tox -24.7%, IL1B secr inh -15.3 and DT40 TDP1 CPT 0.581µM*.
Cc1cc(=O)n(Cc2cccc(Br)c2)c2c1c(C)nn2-c1ccccc1 was read as TGFb SMAD3 inh 8.0%, DT40 TDP1 no CPT -9.4%, HepG2 tox 3.4% and DT40 TDP1 CPT -22.3%.
COC(=O)C1CC(c2ccc(Cl)cc2)=NO1 (stereo not drawn) was read as TGFb SMAD3 inh 5.3%, S-ASM inh 1.7%, DT40 TDP1 no CPT 0.7%, HepG2 tox -4.4%, IL1B secr inh 5.5 and DT40 TDP1 CPT 36.4%.
`Cc1ccc(CNC(=O)CSc2n[nH]c(-c3ccc(F)cc3)n2)cc1` gave TGFb SMAD3 inh -80.1%, DT40 TDP1 no CPT 16.4µM*, HepG2 tox -18.7% and DT40 TDP1 CPT inconclusive.
Cc1cc(N)n2nc(-c3ccccc3)c(-c3ccccc3)c2n1 was read as TGFb SMAD3 inh 9.5%, S-ASM inh -0.7%, DT40 TDP1 no CPT 1.64µM*, HepG2 tox 1.8%, IL1B secr inh 12.4 and DT40 TDP1 CPT 1.46µM*.
For COc1cccc(CN(C)C(=O)c2cc(S(=O)(=O)N3CCCC3)ccc2C)c1OC the results were TGFb SMAD3 inh -17.5%, S-ASM inh 5.7%, DT40 TDP1 no CPT inconclusive, HepG2 tox -13.8%, IL1B secr inh 20.9 and DT40 TDP1 CPT inconclusive.
COc1ccc2[nH]c3c(c2c1)CCN1C(=O)C(CC(=O)NCc2ccc(OC)c(OC)c2)C[C@H](C(=O)N2CCOCC2)[C@@]31C (stereo partly drawn) was read as TGFb SMAD3 inh -20.7%, S-ASM inh 5.1%, DT40 TDP1 no CPT -15.5%, HepG2 tox 11.1%, IL1B secr inh -6.4 and DT40 TDP1 CPT 1.1%.
